The results in this text go back to article PMC5540273 (PLoS ONE, 2017).
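Further: KINOMEscan kinase panel screen.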

For the first test, the system named is CSF1R. To be noted: concentration: 1 μM, replicates: in singlicate; n = 1.
As for `CN(c1ccc(NC(=O)Nc2cc(C(F)(F)F)ccc2F)cc1)c1ccnc(Nc2ccc(S(N)(=O)=O)cc2)n1` [GW809893], the “%Inh” value is 25%.

As for `Cc1cccc(NC(=O)Nc2ccc(Oc3ncnc4ccn(C)c34)cc2)c1`, the “%Inh” value is 99.9%.

Take `Cl.c1ccc(-c2ccc3c(Nc4ccc5[nH]ccc5c4)ccnc3c2)nc1` [GW440138]: the “%Inh” value was 75%.

As for `CN1CCN(CCCNc2nccc(-c3c(-c4ccc(F)cc4)nn4cc(C(F)(F)F)ccc34)n2)CC1` [GW621581], the “%Inh” value turned out to be 0%.

Regarding `C[C@@H](Oc1cc(-n2cnc3cc(-c4ccnc(NCCS(C)(=O)=O)c4)ccc32)sc1C(N)=O)c1ccccc1Cl` [GSK907232], the “%Inh” value is 38%.

With `Cc1cccc(Nc2nc(N[C@H]3CCNC3)ncc2C(N)=O)c1.Cl` [GSK2197149], the “%Inh” value is 87%.

For the compound `CCc1ccc(-c2ccc3c(c2)-c2c(cnn2C)S(=O)(=O)N3C)cc1`, the “%Inh” value is given as 3%.

Regarding `COc1cc(Nc2ncc3c(C)nc(-c4cc5ccccc5[nH]4)n3n2)cc(OC)c1OC` [GW869516], the “%Inh” value was determined as 0%.

Take `Cc1ccc(S(=O)(=O)Nc2ccc(Nc3nccc(Nc4cccc5[nH]ncc45)n3)cc2)cc1` [GSK581271]: the “%Inh” value worked out at 22%.

With `COc1ccc(Nc2nccc(NCCNC(=O)c3cc4ccccc4s3)n2)cc1` [GSK1379896], the “%Inh” value is on record as 0%.

In the case of `CN1CCN(Cc2cccc(-c3ccc4c(Nc5ccc(Oc6ccccc6)cc5)ccnc4c3)c2)CC1` [GW578342], the “%Inh” value came to 5%.

Turning to `COc1ccc(Nc2nccc(N3CCC(NC(=O)Nc4cccc(OC)c4)C3)n2)cc1` (stereo not drawn) [GSK1379742], the “%Inh” value is given as 0%.

With `O=C(Nc1n[nH]c2cc(-c3ccoc3)ccc12)C1CC1` [SB-738481], the “%Inh” value was 2%.

Turning to `Nc1ncnc2c1nc(-c1ccccc1)n2-c1ccccc1` [SKF-97293], the “%Inh” value came out at 7%.

`COc1ccc(CNC(=O)NC2CCN(c3ccnc(Nc4ccc(F)cc4)n3)CC2)cc1` [GSK1379788]: the “%Inh” value is 8%.

Regarding `Cc1occc1-c1ncc(OC[C@@H](N)Cc2c[nH]c3ccccc23)cc1-c1ccc2[nH]nc(C)c2c1.O=C(O)C(F)(F)F` [GSK682037], the “%Inh” value came to 1%.

As for `c1ccc(-c2n[nH]cc2Nc2ccnc3ccccc23)nc1` [GW694077], the “%Inh” value is reported as 7%.

`O=C(Nc1cccc(-c2nn3ncccc3c2-c2ccnc(Nc3ccccc3)n2)c1)c1c(F)cccc1F` [GSK198271]: the “%Inh” value was found to be 99.7%.

Turning to `Nc1n[nH]c2cnc(-c3ccccc3)cc12` [SB-642124], the “%Inh” value was found to be 17%.

In the case of `CC(=O)Nc1nc2cnc(Nc3cc(NC(=O)c4cccc(C5(C#N)CC5)c4Cl)ccc3C)nc2s1`, the “%Inh” value worked out at 99.4%.

On to `O=C(Nc1n[nH]c2nc(-c3ccc(O)cc3)ccc12)C1CC1` [SB-710363], for which the “%Inh” value was determined as 0%.

Consider `Cn1cc(-c2[nH]c3cc(NC(=O)[C@H](N)C4CCCCC4)cc4c3c2C=NNC4=O)cn1`, for which the “%Inh” value came out at 100%.

`O=C(Nc1cccc(-c2nn3ccccc3c2-c2ccnc(Nc3cccc(F)c3)n2)c1)c1c(F)ccc(F)c1Cl` [GSK357952]: the “%Inh” value was 93.3%.

As for `O=C(Nc1ccccc1F)NC1CCN(c2ccnc(Nc3ccc(F)cc3)n2)CC1` [GSK1379800], the “%Inh” value came out at 5%.

`CSc1cccc2c(-c3ccncn3)c(-c3ccc(F)cc3)nn12` [GW514786]: the “%Inh” value is reported as 0%.

On to `COc1ccc(-c2coc3ccc(-c4nnc(SCc5ccc(OC)c(C(F)(F)F)c5)o4)cc23)cc1`, for which the “%Inh” value came to 0%.

In another test the test system is CSK. To be noted: concentration: 1 μM, replicates: in singlicate; n = 1.
As for `CN(C)S(=O)(=O)c1cc(-c2ccc3nccc(-c4cccc(S(N)(=O)=O)c4)c3c2)cnc1N` [GSK1669921], the “%Inh” value was determined as 0%.

In the case of `CCS(=O)(=O)c1ccc(OC)c(Nc2nccc(-c3c(-c4cccc(NC(=O)c5c(F)cccc5F)c4)nn4ncccc34)n2)c1` [GSK326180], the “%Inh” value is given as 17%.

`COc1cc(Nc2nccc(N3CCC(NC(=O)c4cc5ccccc5s4)C3)n2)cc(OC)c1OC` (stereo not drawn) [GSK1379760]: the “%Inh” value is on record as 0%.

For `Cc1ccc(F)c(C(=O)Nc2cccc(-c3nn4ccccc4c3-c3ccnc(Nc4cccc(F)c4)n3)c2)c1F` [GSK361061], the “%Inh” value came out at 39%.

For `Clc1ccc(-c2nn3ncccc3c2-c2ccnc(Nc3ccc4c(c3)OCCO4)n2)cc1` [GW829116], the “%Inh” value is given as 0%.

As to `CCCCc1nn2ncccc2c1-c1ccnc(Nc2ccc(N3CCN(C)CC3)cc2)n1` [GW684941], the “%Inh” value is given as 7%.

As to `CCn1c(-c2nonc2N)nc2c(C#CC(C)(C)O)ncc(OCCCCN)c21.O=C(O)C(F)(F)F.O=C(O)C(F)(F)F` [GSK507274], the “%Inh” value is 0%.

As for `O=C(NC1CCN(c2ccnc(Nc3ccc(F)cc3)n2)C1)c1cc2ccccc2s1` (stereo not drawn) [GSK1379716], the “%Inh” value is on record as 0%.

In the case of `COc1cc2c(cc1OCCN1CCNCC1)ncc1c3ccc(C#N)cc3[nH]c21`, the “%Inh” value turned out to be 12%.

`COc1cc(Nc2nccc(N3CCC(NC(=O)Nc4cccc(C(C)=O)c4)C3)n2)cc(OC)c1OC` (stereo not drawn) [GSK1379753]: the “%Inh” value amounted to 0%.

With `O=C(Nc1cccc(-c2nn3ccccc3c2-c2ccnc(Nc3cccc(C(F)(F)F)c3)n2)c1)c1c(F)cccc1F` [GSK292658], the “%Inh” value stood at 31%.

`CN(c1ccc(NC(=O)Nc2cc(C(F)(F)F)ccc2F)cc1)c1ccnc(Nc2ccc(S(N)(=O)=O)cc2)n1` [GW809893]: the “%Inh” value was 9%.

In the case of `Cc1cccc(NC(=O)Nc2ccc(Oc3ncnc4ccn(C)c34)cc2)c1`, the “%Inh” value was found to be 0%.

Take `Cl.c1ccc(-c2ccc3c(Nc4ccc5[nH]ccc5c4)ccnc3c2)nc1` [GW440138]: the “%Inh” value is recorded as 0%.

On to `CN1CCN(CCCNc2nccc(-c3c(-c4ccc(F)cc4)nn4cc(C(F)(F)F)ccc34)n2)CC1` [GW621581], for which the “%Inh” value was 0%.

As to `C[C@@H](Oc1cc(-n2cnc3cc(-c4ccnc(NCCS(C)(=O)=O)c4)ccc32)sc1C(N)=O)c1ccccc1Cl` [GSK907232], the “%Inh” value is 0%.

For the compound `Cc1cccc(Nc2nc(N[C@H]3CCNC3)ncc2C(N)=O)c1.Cl` [GSK2197149], the “%Inh” value is 0%.

Regarding `CCc1ccc(-c2ccc3c(c2)-c2c(cnn2C)S(=O)(=O)N3C)cc1`, the “%Inh” value is 0%.

On to `COc1cc(Nc2ncc3c(C)nc(-c4cc5ccccc5[nH]4)n3n2)cc(OC)c1OC` [GW869516], for which the “%Inh” value came out at 13%.

For the compound `Cc1ccc(S(=O)(=O)Nc2ccc(Nc3nccc(Nc4cccc5[nH]ncc45)n3)cc2)cc1` [GSK581271], the “%Inh” value was 0%.

In the case of `COc1ccc(Nc2nccc(NCCNC(=O)c3cc4ccccc4s3)n2)cc1` [GSK1379896], the “%Inh” value came to 0%.

As to `CN1CCN(Cc2cccc(-c3ccc4c(Nc5ccc(Oc6ccccc6)cc5)ccnc4c3)c2)CC1` [GW578342], the “%Inh” value is given as 76%.

With `COc1ccc(Nc2nccc(N3CCC(NC(=O)Nc4cccc(OC)c4)C3)n2)cc1` (stereo not drawn) [GSK1379742], the “%Inh” value was found to be 0%.

In the case of `O=C(Nc1n[nH]c2cc(-c3ccoc3)ccc12)C1CC1` [SB-738481], the “%Inh” value amounted to 0%.

Consider `Nc1ncnc2c1nc(-c1ccccc1)n2-c1ccccc1` [SKF-97293], for which the “%Inh” value came out at 22%.

On to `COc1ccc(CNC(=O)NC2CCN(c3ccnc(Nc4ccc(F)cc4)n3)CC2)cc1` [GSK1379788], for which the “%Inh” value was 0%.

In the case of `Cc1occc1-c1ncc(OC[C@@H](N)Cc2c[nH]c3ccccc23)cc1-c1ccc2[nH]nc(C)c2c1.O=C(O)C(F)(F)F` [GSK682037], the “%Inh” value came out at 0%.

Turning to `c1ccc(-c2n[nH]cc2Nc2ccnc3ccccc23)nc1` [GW694077], the “%Inh” value is reported as 0%.

Consider `O=C(Nc1cccc(-c2nn3ncccc3c2-c2ccnc(Nc3ccccc3)n2)c1)c1c(F)cccc1F` [GSK198271], for which the “%Inh” value amounted to 97.5%.

For `Nc1n[nH]c2cnc(-c3ccccc3)cc12` [SB-642124], the “%Inh” value was found to be 0%.

`CC(=O)Nc1nc2cnc(Nc3cc(NC(=O)c4cccc(C5(C#N)CC5)c4Cl)ccc3C)nc2s1`: the “%Inh” value is listed as 41%.

With `O=C(Nc1n[nH]c2nc(-c3ccc(O)cc3)ccc12)C1CC1` [SB-710363], the “%Inh” value is 0%.

`Cn1cc(-c2[nH]c3cc(NC(=O)[C@H](N)C4CCCCC4)cc4c3c2C=NNC4=O)cn1`: the “%Inh” value was 71%.

For the compound `O=C(Nc1cccc(-c2nn3ccccc3c2-c2ccnc(Nc3cccc(F)c3)n2)c1)c1c(F)ccc(F)c1Cl` [GSK357952], the “%Inh” value was 20%.

Regarding `O=C(Nc1ccccc1F)NC1CCN(c2ccnc(Nc3ccc(F)cc3)n2)CC1` [GSK1379800], the “%Inh” value is recorded as 0%.

Take `CSc1cccc2c(-c3ccncn3)c(-c3ccc(F)cc3)nn12` [GW514786]: the “%Inh” value is 0%.

`COc1ccc(-c2coc3ccc(-c4nnc(SCc5ccc(OC)c(C(F)(F)F)c5)o4)cc23)cc1`: the “%Inh” value is 16%.
